Data published in the supplement of paper PMC4466140.

B1: unnamed (peptide)
chain: LLRRTIPKRPFYHVL
B2: unnamed (peptide)
chain: YSRKKLPVVLSKMTL

What follows are binders tested against AgAbp1 (assay: SPOT peptide array binding signal intensity (averaged, normalized) (arbitrary units (background-subtracted, floor 0; scale differs between SH3 domains)); higher = stronger binding of the SH3 domain to the peptide).
Procedure, shortened: (§1)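 To measure binding, SH3 domains from four yeast species were fused to GST, expressed in E. coli BL21(DE3) and purified on glutathione Sepharose. Each domain was incubated at 10 μg/ml overnight at 4°C on cellulose membranes with synthetic 15-mer peptides whose cysteines were replaced by serines. Anti-GST antibody, an HRP anti-mouse secondary and luminol were used for detection, and images were quantified with Genespotter. Reported binding signal is normalized, background-subtracted spot intensity averaged over replicates, in arbitrary units that differ between domains.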

Binder	SPOT peptide array binding signal intensity
B1	66.5
B2	68

Each binder was assayed against AgBbc1 in the same assay as above.
Procedure, shortened: as §1

Binder	SPOT peptide array binding signal intensity
B1	73.8
B2	21.5

These binders were tested against AgBem1-D1 in the same assay as above.
Procedure, shortened: as §1

Binder	SPOT peptide array binding signal intensity
B1	44.5
B2	45.5

What follows are binders tested against AgBzz1-D1 in the same assay as above.
Procedure, shortened: as §1

Binder	SPOT peptide array binding signal intensity
B1	13
B2	82.5

Each binder was assayed against AgBzz1-D2 in the same assay as above.
Procedure, shortened: as §1

Binder	SPOT peptide array binding signal intensity
B1	200
B2	43.5

These binders were tested against AgCyk3 in the same assay as above.
Procedure, shortened: as §1

Binder	SPOT peptide array binding signal intensity
B1	≤ 0
B2	3

The binders below were run against AgFus1 in the same assay as above.
Procedure, shortened: as §1

Binder	SPOT peptide array binding signal intensity
B1	295
B2	109

The binders below were run against AgHof1 in the same assay as above.
Procedure, shortened: as §1

Binder	SPOT peptide array binding signal intensity
B1	11.5
B2	28.8

Each binder was assayed against AgHse1 in the same assay as above.
Procedure, shortened: as §1

Binder	SPOT peptide array binding signal intensity
B1	828
B2	126

What follows are binders tested against AgLsb1 in the same assay as above.
Procedure, shortened: as §1

Binder	SPOT peptide array binding signal intensity
B1	1
B2	223

Each binder was assayed against AgLsb4 in the same assay as above.
Procedure, shortened: as §1

Binder	SPOT peptide array binding signal intensity
B1	79
B2	12

The binders below were run against AgMyo5 in the same assay as above.
Procedure, shortened: as §1

Binder	SPOT peptide array binding signal intensity
B1	≤ 0
B2	3.25

What follows are binders tested against AgNbp2 in the same assay as above.
Procedure, shortened: as §1

Binder	SPOT peptide array binding signal intensity
B1	121
B2	48.5

What follows are binders tested against AgRvs167 in the same assay as above.
Procedure, shortened: as §1

Binder	SPOT peptide array binding signal intensity
B1	4.5
B2	3.5

What follows are binders tested against AgSho1 in the same assay as above.
Procedure, shortened: as §1

Binder	SPOT peptide array binding signal intensity
B1	59
B2	190

Each binder was assayed against AgSla1-D1-D2 in the same assay as above.
Procedure, shortened: as §1

Binder	SPOT peptide array binding signal intensity
B1	108
B2	57

Each binder was assayed against AgSla1-D3 in the same assay as above.
Procedure, shortened: as §1

Binder	SPOT peptide array binding signal intensity
B1	0.5
B2	14.5

What follows are binders tested against CaAbp1-D1 in the same assay as above.
Procedure, shortened: as §1

Binder	SPOT peptide array binding signal intensity
B1	604
B2	444

These binders were tested against CaAbp1-D2 in the same assay as above.
Procedure, shortened: as §1

Binder	SPOT peptide array binding signal intensity
B1	775
B2	126

The binders below were run against CaBbc1 in the same assay as above.
Procedure, shortened: as §1

Binder	SPOT peptide array binding signal intensity
B1	427
B2	15.8

These binders were tested against CaBem1-D1 in the same assay as above.
Procedure, shortened: as §1

Binder	SPOT peptide array binding signal intensity
B1	8.5
B2	35.5

What follows are binders tested against CaBzz1-D1 in the same assay as above.
Procedure, shortened: as §1

Binder	SPOT peptide array binding signal intensity
B1	71.5
B2	197

What follows are binders tested against CaBzz1-D2 in the same assay as above.
Procedure, shortened: as §1

Binder	SPOT peptide array binding signal intensity
B1	39.5
B2	92.2

The binders below were run against CaCyk3 in the same assay as above.
Procedure, shortened: as §1

Binder	SPOT peptide array binding signal intensity
B1	156
B2	8

These binders were tested against CaFus1 in the same assay as above.
Procedure, shortened: as §1

Binder	SPOT peptide array binding signal intensity
B1	314
B2	166

The binders below were run against CaHof1 in the same assay as above.
Procedure, shortened: as §1

Binder	SPOT peptide array binding signal intensity
B1	0.5
B2	2

These binders were tested against CaHse1 in the same assay as above.
Procedure, shortened: as §1

Binder	SPOT peptide array binding signal intensity
B1	22
B2	17.2

The binders below were run against CaLsb1 in the same assay as above.
Procedure, shortened: as §1

Binder	SPOT peptide array binding signal intensity
B1	0.5
B2	16

The binders below were run against CaLsb4 in the same assay as above.
Procedure, shortened: as §1

Binder	SPOT peptide array binding signal intensity
B1	94.5
B2	25.5

Each binder was assayed against CaMyo5 in the same assay as above.
Procedure, shortened: as §1

Binder	SPOT peptide array binding signal intensity
B1	0.5
B2	4.75

What follows are binders tested against CaNbp2 in the same assay as above.
Procedure, shortened: as §1

Binder	SPOT peptide array binding signal intensity
B1	262
B2	143

These binders were tested against CaRvs167 in the same assay as above.
Procedure, shortened: as §1

Binder	SPOT peptide array binding signal intensity
B1	48.2
B2	16.7

These binders were tested against CaRvs167-3 in the same assay as above.
Procedure, shortened: as §1

Binder	SPOT peptide array binding signal intensity
B1	92
B2	11.5

What follows are binders tested against CaSho1 in the same assay as above.
Procedure, shortened: as §1

Binder	SPOT peptide array binding signal intensity
B1	608
B2	131

What follows are binders tested against CaSla1-D1-D2 in the same assay as above.
Procedure, shortened: as §1

Binder	SPOT peptide array binding signal intensity
B1	140
B2	264

Each binder was assayed against CaSla1-D3 in the same assay as above.
Procedure, shortened: as §1

Binder	SPOT peptide array binding signal intensity
B1	3
B2	131

The binders below were run against ScAbp1 in the same assay as above.
Procedure, shortened: as §1

Binder	SPOT peptide array binding signal intensity
B1	23.5
B2	108

What follows are binders tested against ScBbc1 in the same assay as above.
Procedure, shortened: as §1

Binder	SPOT peptide array binding signal intensity
B1	25.5
B2	11

These binders were tested against ScBem1-D1 in the same assay as above.
Procedure, shortened: as §1

Binder	SPOT peptide array binding signal intensity
B1	7
B2	31

These binders were tested against ScBzz1-D1 in the same assay as above.
Procedure, shortened: as §1

Binder	SPOT peptide array binding signal intensity
B1	3.5
B2	67.5

Each binder was assayed against ScBzz1-D2 in the same assay as above.
Procedure, shortened: as §1

Binder	SPOT peptide array binding signal intensity
B1	13
B2	75

What follows are binders tested against ScCyk3 in the same assay as above.
Procedure, shortened: as §1

Binder	SPOT peptide array binding signal intensity
B1	26
B2	9

These binders were tested against ScFus1 in the same assay as above.
Procedure, shortened: as §1

Binder	SPOT peptide array binding signal intensity
B1	307
B2	108

The binders below were run against ScHof1 in the same assay as above.
Procedure, shortened: as §1

Binder	SPOT peptide array binding signal intensity
B1	1.5
B2	4.5

The binders below were run against ScHse1 in the same assay as above.
Procedure, shortened: as §1

Binder	SPOT peptide array binding signal intensity
B1	898
B2	370

Each binder was assayed against ScLsb1 in the same assay as above.
Procedure, shortened: as §1

Binder	SPOT peptide array binding signal intensity
B1	44.2
B2	191

Each binder was assayed against ScLsb2 in the same assay as above.
Procedure, shortened: as §1

Binder	SPOT peptide array binding signal intensity
B1	13
B2	1100

The binders below were run against ScLsb3 in the same assay as above.
Procedure, shortened: as §1

Binder	SPOT peptide array binding signal intensity
B1	855
B2	24.5

The binders below were run against ScLsb4 in the same assay as above.
Procedure, shortened: as §1

Binder	SPOT peptide array binding signal intensity
B1	18.5
B2	12.5

Each binder was assayed against ScMyo3 in the same assay as above.
Procedure, shortened: as §1

Binder	SPOT peptide array binding signal intensity
B1	0.5
B2	6

Each binder was assayed against ScMyo5 in the same assay as above.
Procedure, shortened: as §1

Binder	SPOT peptide array binding signal intensity
B1	≤ 0
B2	6

These binders were tested against ScNbp2 in the same assay as above.
Procedure, shortened: as §1

Binder	SPOT peptide array binding signal intensity
B1	343
B2	95

What follows are binders tested against ScPex13 in the same assay as above.
Procedure, shortened: as §1

Binder	SPOT peptide array binding signal intensity
B1	110
B2	150

These binders were tested against ScRvs167 in the same assay as above.
Procedure, shortened: as §1

Binder	SPOT peptide array binding signal intensity
B1	612
B2	8.33

The binders below were run against ScSho1 in the same assay as above.
Procedure, shortened: as §1

Binder	SPOT peptide array binding signal intensity
B1	357
B2	2450

Each binder was assayed against ScSla1-D1-D2 in the same assay as above.
Procedure, shortened: as §1

Binder	SPOT peptide array binding signal intensity
B1	146
B2	300

Each binder was assayed against ScSla1-D3 in the same assay as above.
Procedure, shortened: as §1

Binder	SPOT peptide array binding signal intensity
B1	2
B2	53.2

The binders below were run against SpAbp1-D1 in the same assay as above.
Procedure, shortened: as §1

Binder	SPOT peptide array binding signal intensity
B1	402
B2	243

These binders were tested against SpBbc1 in the same assay as above.
Procedure, shortened: as §1

Binder	SPOT peptide array binding signal intensity
B1	5
B2	3

The binders below were run against SpBzz1-D1 in the same assay as above.
Procedure, shortened: as §1

Binder	SPOT peptide array binding signal intensity
B1	76
B2	137

Each binder was assayed against SpBzz1-D2 in the same assay as above.
Procedure, shortened: as §1

Binder	SPOT peptide array binding signal intensity
B2	1.5

These binders were tested against SpCyk3 in the same assay as above.
Procedure, shortened: as §1

Binder	SPOT peptide array binding signal intensity
B2	4

The binders below were run against SpHof1 in the same assay as above.
Procedure, shortened: as §1

Binder	SPOT peptide array binding signal intensity
B2	76.8

What follows are binders tested against SpHof1-2 in the same assay as above.
Procedure, shortened: as §1

Binder	SPOT peptide array binding signal intensity
B2	27.2

The binders below were run against SpHof1-3 in the same assay as above.
Procedure, shortened: as §1

Binder	SPOT peptide array binding signal intensity
B2	295

The binders below were run against SpHse1 in the same assay as above.
Procedure, shortened: as §1

Binder	SPOT peptide array binding signal intensity
B2	77.8

These binders were tested against SpLsb1 in the same assay as above.
Procedure, shortened: as §1

Binder	SPOT peptide array binding signal intensity
B2	48

These binders were tested against SpLsb4 in the same assay as above.
Procedure, shortened: as §1

Binder	SPOT peptide array binding signal intensity
B2	40.5

The binders below were run against SpMyo1 in the same assay as above.
Procedure, shortened: as §1

Binder	SPOT peptide array binding signal intensity
B2	6

What follows are binders tested against SpNbp2 in the same assay as above.
Procedure, shortened: as §1

Binder	SPOT peptide array binding signal intensity
B2	49.5

These binders were tested against SpPex13 in the same assay as above.
Procedure, shortened: as §1

Binder	SPOT peptide array binding signal intensity
B2	53

The binders below were run against SpRvs167 in the same assay as above.
Procedure, shortened: as §1

Binder	SPOT peptide array binding signal intensity
B2	8.67

The binders below were run against SpSla1-D1-D2 in the same assay as above.
Procedure, shortened: as §1

Binder	SPOT peptide array binding signal intensity
B2	11.5

What follows are binders tested against SpSla1-D3 in the same assay as above.
Procedure, shortened: as §1

Binder	SPOT peptide array binding signal intensity
B2	41.5
